Screen size: about 350,000 compounds; about 31,000 (8.9%) were called active. Inconclusive results (about 15%) are left out. What follows is part of a selection rich in actives, with near analogues and random picks from the rest. A number with no mark means an inactive call. Calls follow the shape of the dose curve; as a rule, active = well fitted inhibition curve with a large enough effect; inconclusive = small, poorly fitted or top-dose-only effect; inactive = no such curve, though single readings can be large or run the other way.
Target: Histone-lysine N-methyltransferase EHMT2 (Homo sapiens) (UniProt Q96KQ7)
Assay: qHTS Assay for Inhibitors of Histone Lysine Methyltransferase G9a; also: nearly all actives have a fitted effect of over 75% in size
Settings: G9a H3K9 monomethylation, AlphaScreen, 2 h; series mostly up to 59 µM; activity, negative = inhibition: at the top concentration
In short: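 Quantitative HTS format: methyltransferase activity on a biotin-tagged H3K9 peptide is measured by AlphaScreen, using a rabbit anti-monomethyl-H3K9 antibody with streptavidin donor and anti-IgG acceptor beads. Final levels are 20 nM enzyme, 500 nM peptide, 20 uM SAM; 2 h RT.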
% is scaled to controls: 0 for no effect and ±100 for the full control effect; potency is read from the fitted curve at half-maximal effect.

Histone-lysine N-methyltransferase EHMT2 (Homo sapiens), sequence (Q96KQ7 913-1193 limits assumed): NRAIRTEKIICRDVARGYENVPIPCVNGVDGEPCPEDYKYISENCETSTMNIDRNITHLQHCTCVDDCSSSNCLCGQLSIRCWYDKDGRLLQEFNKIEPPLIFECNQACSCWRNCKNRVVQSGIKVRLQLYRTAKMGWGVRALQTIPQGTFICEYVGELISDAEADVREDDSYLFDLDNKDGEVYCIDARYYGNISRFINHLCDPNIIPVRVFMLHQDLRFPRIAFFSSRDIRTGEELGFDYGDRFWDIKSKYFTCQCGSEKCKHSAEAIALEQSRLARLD

Structure (SMILES) | activity, negative = inhibition | Potency
COc1ccc(-c2noc(CSc3nc4ccc(C)cc4[nH]3)n2)cc1 | 4.71% | –
CC1=NN(c2ccc(Cl)c(C(=O)O)c2)C(=O)/C1=C/c1ccc(-c2ccccc2[N+](=O)[O-])o1 | – | 31.6 µM (active)
N#C/C(=C/c1ccc(N2CCOCC2)o1)C(=O)N1CCOCC1 | – | 7.94 µM (active)
COc1ccc(S(=O)(=O)N(C)CC(=O)NCCCN2CCOCC2)cc1Cl | 10.6% | –
O=C(Nc1ccc2c(c1)OCCO2)C1CCCC1 | 2.92% [at 12.7 µM] | –
CCOc1ccc(CCNC(=O)CCc2nnc3ccc(N4CCCC4)nn23)cc1OCC | -10.3% [at 102 µM] | –
O=C(Nc1ncccc1O)c1ccc(C(=O)c2ccccc2)cc1 | -9.21% [at 0.501 µM] | –
Cc1cc(C)c(C2C3=C(Nc4c2c(C)nn4-c2ccccn2)c2ccccc2C3=O)c(C)c1 (configuration not stated) | – | 11.2 µM (active)
COc1cc2c(cc1OC)C(/C=C/c1ccco1)=NCC2 | – | 50.1 µM (active)
Cc1ccc(C)c(NC(=O)COC(=O)CSc2ccccc2)c1 | 0.0476% [at 12.7 µM] | –
C=C1c2cc(CC)ccc2NC(=O)N1c1ccc(C)cc1 | – | 11.2 µM (active)
COc1ccc(-c2nc3ccccc3c(=O)n2CCc2ccc(O)cc2)cc1 | 12.4% [at 102 µM] | –
COc1ccccc1-n1ccnc(SCC(=O)NC2CCCCC2)c1=O | -32.6% [at 102 µM] | –
O=C1C=C(c2cccc(Cl)c2)C[C@@H](c2ccc(F)cc2)C1 | 6.54% [at 0.501 µM] | –
Cc1ccc2ncc(C(=O)Nc3ccc(OC(F)(F)F)cc3)c(=O)n2c1 | -23.6% | –
CCCCn1c(CNC(=O)C23CC4CC(CC(C4)C2)C3)nnc1SCC(=O)Nc1ccc(C)cc1 | -10.5% | –
CCn1cc(C(=O)N(C)Cc2ccccc2)c(=O)c2cc(S(=O)(=O)N3CCCCCC3)ccc21 | 10.3% | –
O=C(CCCC(=O)N1CCN(c2cccc(Cl)c2)CC1)c1ccccc1 | 53.4% [at 102 µM] | –
COc1ccccc1NC(=O)CSc1nnc(C)n1CC1CCCO1 (configuration not stated) | -7.36% | –
Cc1ccc(Cc2nc3ccccc3nc2SCC(=O)Nc2cccc(C(F)(F)F)c2)cc1 | -0.77% | –
CCOC(=O)c1sc(NC(=O)CSc2nc(O)c(Cc3ccccc3)c(=O)[nH]2)nc1C | – | 50.1 µM (active)

Structure (SMILES) | activity, negative = inhibition | Potency
CN(Cc1ccccc1)C(=O)COc1ccccc1 | -14% | –
Nc1ncc(CN2CCCC(C(=O)Nc3ccc(-c4ccco4)cc3)C2)cn1 (configuration not stated) | – | 50.1 µM (active)
c1ccc2cc(CCCc3cc4ccccc4cn3)ncc2c1 | 5.78% [at 0.501 µM] | –
O=C(COC(=O)c1ccc2ncsc2c1)Nc1ccc(Cl)cc1 | -43.9% [at 12.7 µM] | –
Cc1ccccc1-c1cc(C(=O)NCc2cccs2)n(CC2CC(c3cccnc3)=NO2)n1 (configuration not stated) | -0.783% [at 0.501 µM] | –
CCOc1ccccc1N1CCN(C(=S)Nc2ccc(S(N)(=O)=O)cc2)CC1 | 4.71% | –
CCOC(=O)N1CCN(S(=O)(=O)c2ccc3c(c2)C(C)C(=O)N3)CC1 (configuration not stated) | 14.1% [at 12.7 µM] | –
Cc1cccc(C(=O)NCCc2nc3ccccc3n2Cc2ccccc2Cl)c1 | -2.51% | –
Cc1ccc(NC(=O)CCN2C(=O)c3ccccc3C2=O)cc1C | 4.98% [at 102 µM] | –
COc1ccc(OC)c(NC(=O)CSc2nc3cccnc3n2C)c1 | -2.8% [at 12.7 µM] | –
O=Cc1c(NCCCN2CCCC2=O)c2ccccc2[nH]c1=O | 20.8% [at 102 µM] | –
O=c1c2ccccc2nnn1CSc1nc2sc3c(c2c(=O)n1CC1CCCO1)CCC3 (configuration not stated) | 8.89% | –
Cc1cc(C)cc(NC(=O)COc2coc(CN3CCN(c4ccccc4)CC3)cc2=O)c1 | -10.4% [at 102 µM] | –
COc1cccc(COC(=O)C2CCN(S(=O)(=O)c3ccc(Cl)cc3)CC2)c1OC | -3.42% | –
O=C1c2ccccc2C(Nc2ccc3c(c2)OCCO3)N1Cc1ccco1 (configuration not stated) | – | 39.8 µM (active)
O=C(Nc1cccc(C(=O)NC2CC2)c1)c1ccc(F)c(S(=O)(=O)N2CCOCC2)c1 | 11.8% [at 0.501 µM] | –
CC(C)C(C)(C#N)NC(=O)CSc1nc2scc(-c3ccccc3)c2c(=O)[nH]1 (configuration not stated) | – | 28.2 µM (active)
Cc1ccc2nc(SCC(=O)N3CCN(c4ccccc4)CC3)nc(=O)n2c1 | -0.43% [at 0.501 µM] | –
COc1c(Cl)cc(C(=O)N(Cc2ccccc2F)C2CCS(=O)(=O)C2)cc1Cl (configuration not stated) | 4.3% | –
COC(=O)c1sc2[nH]c(=S)n(N)c(=O)c2c1C | – | 7.94 µM (active)
COc1cc(NC(=O)NCC2CCN(Cc3ccc(C)cc3)CC2)cc(OC)c1OC | 10.4% | –

Structure (SMILES) | activity, negative = inhibition | Potency
COc1cc(C(=S)NC2CCCCC2)ccc1O | – | 35.5 µM (active)
CC(C)OC(=O)CN1C(=O)c2ccccc2C1=O | -1.86% [at 12.7 µM] | –
O=C(Nc1ccccc1F)c1ccc2c(c1)OCO2 | -7.42% [at 0.501 µM] | –
COc1ccc(CNCCCO)cc1OC | 5.75% | –
O=C1N[C@@H](Cc2ccccc2)C(=O)N2[C@H]1C[C@]1(Br)c3ccccc3N(S(=O)(=O)c3ccccc3)[C@H]21 | 7.4% [at 2.33 µM] | –
Cc1cc(OCCN2CCCC2)cc(C(C)C)c1 | – | 11.2 µM (active)
O=C(Nc1sc2c(c1-c1nc3ccccc3[nH]1)CCCC2)C1CC1 | – | 50.1 µM (active)
CCOc1ccc(NC(=O)NNC(=O)c2ccc(Cl)cc2Cl)cc1 | 11.1% [at 102 µM] | –
COCC1CCN(C(=O)C2CCC(=O)N(Cc3cccc(C(F)(F)F)c3)C2)CC1 (configuration not stated) | 15.3% [at 12.7 µM] | –
CC1CCCN(CC(=O)Nc2cc(Cl)ccc2Oc2ccccc2)C1 (configuration not stated) | -0.626% [at 102 µM] | –
Cc1ccc(NC(=O)CCCNC(=O)c2ccc(Cl)cc2)cc1S(=O)(=O)N1CCOCC1 | -11.6% | –
Cc1csc(SCC(=O)N(c2ccccc2)C(C)C)n1 | -6.13% [at 102 µM] | –
COc1ccccc1N1CCN(C2C(=O)c3ccccc3N2C(C)=O)CC1 (configuration not stated) | -29% | –
O=C(NCc1ccccc1)C(c1cccnc1)N(C(=O)c1csnn1)c1ccc(F)cc1 (configuration not stated) | 22.8% [at 102 µM] | –
CC(NC(=S)NC1CCCCC1)C(c1ccccc1)N1CCOCC1 (configuration not stated) | 2.9% [at 102 µM] | –
COc1cccc2[nH]c(C(=O)NCCc3ccccc3)cc12 | 21.5% [at 102 µM] | –
O=S(=O)(Nc1ccc(-c2ccc(N3CCOCC3)nn2)cc1)c1cc(Cl)ccc1Cl | -28.8% [at 2.33 µM] | –
O=S(=O)(c1ccc(Br)c2ccccc12)N1CCOCC1 | 24.5% [at 0.501 µM] | –
OCCn1c(-c2ccccc2)csc1=Nc1ccccc1 | – | 44.7 µM (active)
Cc1ccc(C)c(N2CCN(C(=O)CN3C(=O)COc4ccc(S(=O)(=O)N5CCCCCC5)cc43)CC2)c1 | 1.44% | –
